# Laboratory results as given in PubChem BioAssay.
# Test system: not listed separately
# Assay: viability profiling in RPMI8226 myeloma cells – cell-based, resazurin fluorescence, basal, 24 h, PK04 Diversity Set, profiling panel (AID 1180);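 note: RPMI8826 multiple myeloma cell line at 5000 cells per well; test concentration not given here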
# Details: higher = more signal
row,Structure (SMILES),z-score
1,C=CCOC(=O)[C@@H]1[C@H]2C(=O)O[C@H](c3ccccc3)[C@H](c3ccccc3)N2[C@H](c2ccc(OCCOC(=O)[C@H]3C[C@H]4C(=O)N5CCC[C@H]5C(=O)N4[C@H]3c3ccc(O)cc3)cc2)[C@@]12C(=O)Nc1ccc(I)cc12,-0.432
2,C=C(/C(=C/C[C@H](OC(C)=O)c1ccccc1OCCO)c1cnc2ccccc2c1)C(C)C,-0.817
3,CCCCN1CC=CC23O[C@@H]4C=CCCOC(=O)C4[C@H]2C(=O)N(CCCCCCO)[C@@H]3C1=O (stereo partly specified),-0.461
4,COc1ccc(C#Cc2ccc3c(c2)[C@]2(C(=O)N3)[C@H](C(=O)NC[C@H](O)c3ccccc3)[C@H]3C(=O)O[C@H](c4ccccc4)[C@H](c4ccccc4)N3[C@@H]2c2ccc(O)cc2)cc1,-3.97
5,O=C(c1ccccc1)N1C(=O)[C@]2(COC(c3ccc(OCCCO)cc3)=N2)Cc2ccccc21,-1.24

# Biological target: E3 ubiquitin-protein ligase XIAP (Homo sapiens) (UniProt P98170)
# Assay: small molecules binding XIAP protein – biophysical, small-molecule microarray, fluorescence 635 nm, primary screen (AID 1181);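 note: score merges 667 nm emission and signal to noise over triplicate slides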
# Details: higher = more signal
# Chain of E3 ubiquitin-protein ligase XIAP (Homo sapiens) (P98170 whole entry, looked up): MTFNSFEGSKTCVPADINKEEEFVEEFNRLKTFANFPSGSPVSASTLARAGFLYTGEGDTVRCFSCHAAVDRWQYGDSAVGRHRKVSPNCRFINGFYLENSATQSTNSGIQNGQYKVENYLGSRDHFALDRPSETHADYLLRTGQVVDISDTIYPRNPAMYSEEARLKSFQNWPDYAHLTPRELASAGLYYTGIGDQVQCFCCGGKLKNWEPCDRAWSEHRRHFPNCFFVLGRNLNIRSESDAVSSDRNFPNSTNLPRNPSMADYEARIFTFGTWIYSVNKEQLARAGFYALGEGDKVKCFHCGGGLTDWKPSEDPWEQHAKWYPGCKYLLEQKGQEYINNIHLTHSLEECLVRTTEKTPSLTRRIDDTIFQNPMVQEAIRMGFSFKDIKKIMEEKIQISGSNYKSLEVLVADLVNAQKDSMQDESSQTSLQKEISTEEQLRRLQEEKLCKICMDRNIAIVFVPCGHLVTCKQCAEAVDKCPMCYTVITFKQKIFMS
row,Structure (SMILES),composite z-score
1,C=CCN1C(=O)[C@@]2(Cc3ccccc31)N=C(c1ccc(OCCCO)cc1)O[C@H]2c1ccccc1,-0.0009
2,CC(C)C(O)C1C=CC2C(=O)N(c3ccccc3)C(=O)C2N1Nc1ccc([N+](=O)[O-])cc1 (stereo unspecified),0.302
3,COC(=O)[C@H](Cc1ccccc1)N[C@@H](/C=C/C1CC1)[C@H](O)Cc1ccccc1,-0.0559
4,O=C1O[C@H](c2ccccc2)[C@H](c2ccccc2)N2[C@H]1[C@@H](C(=O)N1CCCCCCC1)[C@]1(C(=O)Nc3ccc(C#CC4=CCCCC4)cc31)[C@H]2c1ccc(OCCO)cc1,1.08
5,CCOC(=O)C[C@H]1[C@H](OC(=O)c2ccc(C(=O)c3ccccc3)cc2)[C@@H](NC(=O)c2ccccc2)c2cc(OCCCO)ccc2N1C(=O)Cc1ccc(OC)cc1,-0.102
6,COc1ccc([Si](C)(C)[C@H]2[C@H](CCO)O[C@@]3(C(=O)N(Cc4ccc(N(C=O)c5ccccc5)cc4)c4ccccc43)[C@@H]2C)cc1,-0.163
7,CC(C)c1ccc(NN2C(C(O)c3ccc(B(O)O)cc3)C=CC3C(=O)N(c4ccccc4)C(=O)C32)cc1 (stereo unspecified),-0.119
8,COc1ccc(CCNC(=O)[C@@]2(Sc3ccc(C)cc3)CC(=O)N(C3Cc4ccccc4C3)[C@@H]2c2ccc(CO)cc2I)cc1,0.148
9,COCCOC(=O)N1C(=O)[C@@]2(c3ccccc31)[C@H](c1ccc(O)cc1)N1[C@H](c3ccccc3)[C@H](c3ccccc3)OC(=O)[C@H]1[C@@H]2C(=O)Nc1nc2ccccc2s1,-0.02
10,C=C(C(=O)CC[C@@H](OC(=O)c1cccnc1)c1ccccc1OCCO)C(C)C,-0.0872
11,NCCCCCNC(=O)[C@@H]1C[C@@H]2C(=O)N[C@@H](Cc3ccccc3)C(=O)N2[C@@H]1c1ccc(O)cc1,0.013
12,CCCCCCc1nc(-c2ccc(OC)nc2)cc2c1[Si](C(C)C)(C(C)C)O[C@H]2c1ccccc1,-0.241
13,C[N+](C)(C)CCCCNC(=O)[C@@H]1C[C@@H]2C(=O)N[C@@H](Cc3ccccc3)C(=O)N2[C@@H]1c1cccc(OCCO)c1,-0.138
14,COc1cc2c(cc1O)C(c1cccs1)N(C)CC2 (stereo unspecified),0.0682
15,C[C@@]1([C@@H](NC(=O)c2ccc(-c3ccccc3)cc2)c2ccc(Cl)cc2)C[C@H]1C1CCCCC1,0.119
16,Cc1ccc(S[C@]2(C(=O)O)CC(=O)N(C(C)C)[C@@H]2c2ccc(CO)cc2I)cc1,-0.122
17,CN1C(=O)C2C=CC(C(O)C3CC=CCC3)N(N(c3ccccc3)c3ccccc3)C2C1=O (stereo unspecified),-0.269
18,O=C1NC(=O)C2C1C=CC(C(O)c1cccs1)N2Nc1ccc(Cl)cc1Cl (stereo unspecified),0.0374

row,Structure (SMILES),composite z-score
1,C=CCC(OC(C)=O)[C@@H]1[C@@H](N(Cc2ccc(-c3ccccc3)cc2)C(=O)Cc2ccc(OC)cc2)c2cc(OCCCO)ccc2N1C(=O)Cc1ccc2ccccc2c1 (stereo partly specified),0.098
2,CC(C)C[C@@H]1NC(=O)[C@@H]2C[C@H](C(=O)NCc3ccc(F)cc3)[C@H](c3cccc(OCCO)c3)N2C1=O,-0.052
3,C=CCC(OC(C)=O)[C@@H]1[C@@H](N(Cc2ccc(-c3ccccc3)cc2)C(=O)c2cccc3ccccc23)c2cc(OCCCO)ccc2N1C(=O)c1ccc(-c2ccccc2)cc1 (stereo partly specified),-0.411
4,CCCC[C@H]1OB(O)C[C@H]2C1=C(COC)Cn1c(=O)n(-c3ccccc3)c(=O)n12,-0.053
5,O=C1NC(=O)C2C1C=CC(C(O)c1cc(C(F)(F)F)cc(C(F)(F)F)c1)N2Nc1ccccn1 (stereo unspecified),-0.152
6,CC1CC/C=C\[C@H]2OC34C=CCN(Cc5ccccc5)C(=O)[C@H]3N(CCCO)C(=O)[C@@H]4C2C(=O)O1 (stereo partly specified),-0.176
7,C=C(CC1([C@@H](NP(=O)(c2ccccc2)c2ccccc2)[C@H]2C[C@@H]2CCCC)CC1)c1ccccc1,-0.167
8,CC(C)N1C(=O)c2ccccc2[C@](C)(C(=O)NCCN2CCOCC2)[C@@H]1c1ccc(CO)cc1,0.126
9,[N-]=[N+]=NCc1ccccc1[C@@H]1OC(c2ccc(OCCCO)cc2)=N[C@]1(Cc1ccccc1)C(=O)NCC(O)CO (stereo partly specified),-0.0294
10,Cc1ccc(S[C@]2(C(=O)NCCCN(C)C)CC(=O)N(Cc3ccccc3C(F)(F)F)[C@@H]2c2ccc(CO)cc2)cc1,-0.267
11,[N-]=[N+]=Nc1ccccc1[C@@H]1OC(c2ccc(OCCCO)cc2)=N[C@]1(Cc1ccccc1)C(=O)N1CCOCC1,-0.0062
12,Cc1nc2cc(Br)ccc2c(=O)o1,-0.0426
13,CC1CC/C=C\[C@H]2OC34C=CCN(C(C)(C)C)C(=O)[C@H]3N(C(C)CO)C(=O)[C@@H]4C2C(=O)O1 (stereo partly specified),0.501
14,C=CCOC(=O)[C@@H]1[C@H]2C(=O)O[C@H](c3ccccc3)[C@H](c3ccccc3)N2[C@H](c2ccc(OCCOC(=O)[C@H]3C[C@H]4C(=O)N5CCC[C@H]5C(=O)N4[C@H]3c3ccc(O)cc3)cc2)[C@@]12C(=O)Nc1ccc(I)cc12,-0.02
15,C=C(/C(=C/C[C@H](OC(C)=O)c1ccccc1OCCO)c1cnc2ccccc2c1)C(C)C,-0.238
16,CCCCN1CC=CC23O[C@@H]4C=CCCOC(=O)C4[C@H]2C(=O)N(CCCCCCO)[C@@H]3C1=O (stereo partly specified),-0.141
17,COc1ccc(C#Cc2ccc3c(c2)[C@]2(C(=O)N3)[C@H](C(=O)NC[C@H](O)c3ccccc3)[C@H]3C(=O)O[C@H](c4ccccc4)[C@H](c4ccccc4)N3[C@@H]2c2ccc(O)cc2)cc1,0.262
18,O=C(c1ccccc1)N1C(=O)[C@]2(COC(c3ccc(OCCCO)cc3)=N2)Cc2ccccc21,0.0479
